From PubChem BioAssay (NCI)
About 79,000 compounds went through this panel and 15% of them were active in at least one assay; those are over-represented in the sample as a whole. A number with no mark means an inactive call. Active and inactive are the calls of the source. Rule as the data show it: active = growth inhibition above about 70%; inactive = the rest.

Experiment: NCI Yeast Anticancer Drug Screen. Data for the rad18 strain (AID 177)
Settings: S. cerevisiae rad18 mutant growth inhibition, active compounds read high
Experimental: Growth inhibition of yeast strains with defined genetic alterations is measured as a screen for potential anti-cancer activity. Selected strains with alterations in DNA damage repair or cell cycle control were exposed to compounds and growth inhibition was measured relative to vehicle treated controls. The strain used in this assay is rad18

SMILES | growth inhibition (at 1.2 µM) | growth inhibition (at 3.7 µM) | growth inhibition (at 11.0 µM) | growth inhibition (at 33.0 µM) | growth inhibition (at 100.0 µM)
COc1cc(C(=O)/C=C/c2ccccc2O)ccc1O | 1% | 47% | 98% (active) | 98% (active) | 98% (active)
O=C(OCC=C1CCCC1)c1cc([N+](=O)[O-])cc([N+](=O)[O-])c1 | -2% | 2% | 21% | 95% (active) | 98% (active)
COC(=O)CSSCc1ccc([N+](=O)[O-])cc1 | -2% | 19% | 48% | 83% (active) | 97% (active)
O=C1C=CC(=O)c2c(O)c(Nc3ccc(OC(F)(F)F)cc3)c(Cl)c(O)c21 | -2% | -2% | 4% | 45% | 92% (active)
CSC(=S)N/N=C(\C)c1cccc(C)n1 | -5% | -5% | 10% | 75% (active) | 96% (active)
CCCCCCCCCCCCCCCCCCN(C)CC(COP(=O)([O-])OCC[N+](C)(C)C)OC (stereo not given) | -6% | 11% | 98% (active) | 98% (active) | 98% (active)
CCN(CC)C(C)(C)C(=O)/C=C/c1ccccc1 | 1% | -1% | -1% | 3% | 6%
COc1ccc(OC)c2cc3ccccc3cc12 | 5% | 4% | 21% | 24% | 50%
